INS promoter inh = TRM-6 insulin promoter activity inhibition | TRM-6 cells (human fetal islet line), insulin promoter-eGFP reporter, imaging; reporter expression induced with tamoxifen | inhibition, % at 2 µM | 130,000 tested, 0.9% active;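 active = inhibition above the mean plus 3 SD, with well images judged a real hit on visual review, cut at about 60% in these data, passing the limit was not always enough; inconclusive = inhibition over the cutoff but images rejected on review; inactive = inhibition not above the cutoff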
Insulin prom up = MIN6 insulin promoter up-regulation; MIN6 insulin promoter-GFP reporter, high-content imaging; hits give high values; 190,000 tested, 0.3% active; z-score at 5 µM; AID 1625;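 active = z-score above 3 at 5 µM with at least 500 cells counted in the well; inconclusive = wells under 500 cells, flagged as cytotoxic or low count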
Lmaj promast = reduces viability of Leishmania major promastigotes. AID 1063. inhibition, % at 10 µM. 200,000 tested, 9% active. resazurin fluorescence viability; in the data active = inhibition above about 50%;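 note: promastigotes grown with compound for 44 hours at 28 °C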
Autophagy mod = autophagy modulation, high-content screen; MEF GFP-LC3 puncta imaging; test concentration mostly 10 µM; calls only at 10 µM (by protocol); 190,000 tested, 0.98% active; AID 463193;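 active = percentage of spot-positive cells more than 3 SD above its plate mean, without a fluorescence outlier flag or 80% toxicity; inconclusive = no clear call, values can overlap the other calls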;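 note: spot-positive cell cutoff set from DMSO-treated cells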
WT yeast gro inh = growth inhibition of WT yeast, mitochondrial fusion screen | inhibition, % at 10 µM | mitochondrial fusion phenotypic screen, WT strain | 190,000 tested, 2.1% active; in the data active = inhibition above about 58%; tested in S. cerevisiae
Active calls of the source: *; i = inactive; ? = inconclusive; nt = no result shown; + = active, no number. Most compounds without a hit are left out; they make up all but 11% or so of the library.

SMILES | INS promoter inh | Insulin prom up | Lmaj promast | Autophagy mod | WT yeast gro inh
COc1ccc(C(=O)N2c3ccccc3C=CC2C#N)cc1 (stereo not drawn) | nt | nt | -1 | i | -20
CCOc1ccc(C2CC(=O)NC(SCC(=O)OC)=C2C#N)cc1 (stereo not drawn) | nt | 0.1 | -3 | i | 10
CC1CN(CCC(=O)Nc2ccc3c(c2)CCC3)CC(C)O1 (stereo not drawn) | 42 | -0.06 | 86* | i | 5
Cc1ccccc1NC(=S)c1nc2ccccc2[nH]1 | 97* | -0.92 | 90* | i | 59
CCOc1ccc(-c2nc(CSCC(=O)NCc3ccco3)c(C)o2)cc1 | -12 | 1.4 | -1 | i | 6
CCCCNC(=S)N(C)/N=C/c1c(C)[nH]c2ccccc12 | -108 | 0.81 | 56* | + | -2
CCOc1ccc(NC(=O)Nc2cc(OCC(F)(F)F)cc(OCC(F)(F)F)c2)cc1 | nt | 1.8 | 14 | i | 4
CCCC(=O)NC(NC(=S)Nc1ccc(N=Nc2ccccc2)cc1)C(Cl)(Cl)Cl (stereo not drawn) | 5 | -0.5 | 57* | i | 8
Cc1ccc(C2(CC(=O)Nc3nccs3)CCOC(C(C)C)C2)cc1 (stereo not drawn) | nt | -0.43 | 40 | i | 22
O=C(NNc1cccc(Cl)n1)Nc1ccccc1 | 36 | nt | 39 | i | 27
COCCNC(=S)N1CCN(C/C=C/c2ccccc2)CC1 | nt | 0.04 | 1 | i | -2
C=CCn1c(SC(C)C#N)nc2sc(CC)cc2c1=O (stereo not drawn) | 28 | -1.6 | 2 | i | 2
CNC(=O)c1[nH]cnc1C(=O)Nc1ccc(C)cc1 | 54 | nt | 1 | i | 0
CN(C)CCn1c(=N)n(CC(O)c2ccc(Cl)c(Cl)c2)c2ccccc21 (stereo not drawn) | nt | -1.7 | 100* | i | 1
C=CCn1c(SCC(=O)NCc2ccc3c(c2)OCO3)nc2scc(-c3ccccc3)c2c1=O | -26 | 0.03 | 4 | i | -13
CCOC(=O)C(C(=O)Nc1cccc(C)n1)C1CCCCC1 (stereo not drawn) | nt | -0.46 | 4 | i | -1
CCCC12CN3CC(C)(CN(C1)C3c1ccco1)C2=O (stereo not drawn) | -6 | -0.22 | 7 | i | 3
CCOC(=O)c1c(C)nc2sc3c(=O)n(-c4ccc(C(C)=O)cc4)nnc3c2c1-c1ccc(Cl)cc1 | nt | -0.83 | 54* | i | 13
COc1ccc(-n2c(COc3cccc4ccccc34)nnc2SCC#N)cc1 | -17 | nt | 55* | i | 48
C=CCNc1oc(-c2cccs2)nc1C#N | -7 | 0.04 | -3 | i | -5
CCOC(=O)C1(CCOc2ccccc2)CCN(Cc2ccc(-n3cccn3)cc2)CC1 | nt | nt | 90* | i | 14
CC(C)c1nnc(NC(=O)C2CCCN2C(=O)Nc2ccccc2[N+](=O)[O-])s1 (stereo not drawn) | ? | -0.9 | -9 | i | 5
Cc1ccc(C(=O)CC(=O)c2cc(Cl)ccc2O)cc1 | -53 | nt | 99* | i | 62*
COc1cc(C(=O)NCC(=O)N/N=C(/C)c2cccs2)cc(OC)c1OC | 38 | 0.18 | 65* | i | -30
Cn1c(N)c(S(=O)(=O)c2ccc(Br)cc2)c2nc3ccccc3nc21 | nt | -0.27 | 75* | i | -12
SMILES | INS promoter inh | Insulin prom up | Lmaj promast | Autophagy mod | WT yeast gro inh
O=C1c2ccccc2C(=O)N1CCCCN(C(=O)c1ccc([N+](=O)[O-])cc1)c1ccc(Cl)cc1 | -38 | 0.42 | 43 | i | 23
N#CCc1nc(CSc2nc3ccccc3s2)cs1 | 31 | 4* | 3 | i | 11
Cc1ccc(C(=O)N/N=C\c2ccc([N+](=O)[O-])s2)cn1 | -75 | -0.4 | 100* | i | -4
CC(C)(C)c1ccc(C(O)CCCN2CCC(C(O)(c3ccccc3)c3ccccc3)CC2)cc1 (stereo not drawn) | -29 | nt | 100* | + | 92*
COc1ccc(CNC(=O)CN(Cc2ccccc2)S(=O)(=O)c2ccc(Cl)cc2)cc1 | -27 | 0.15 | 98* | i | 2
CCOC(=O)CC(C)(C)/C(C)=N/Nc1ccc([N+](=O)[O-])cc1[N+](=O)[O-] | 0 | -0.66 | 3 | i | 26
CCOC(=O)C1(Cc2ccccc2C(F)(F)F)CCN(CCCn2cccn2)CC1 | nt | nt | 88* | i | 5
N#CC(=C1CCCC1)c1nc(-c2ccccc2)cs1 | -3 | 0.28 | -2 | i | 2
CC(=O)c1c(C)[nH]c(C(=O)OCC(=O)N2c3ccccc3NC(=O)C2(C)C)c1C | -64 | -0.33 | 56* | i | -7
CC(C)C(=O)Nc1ccc(S(=O)(=O)Nc2nccc(/C=C/c3ccccc3)n2)cc1 | nt | -0.01 | -9 | i | -9
Cc1ccc(C(=O)Nc2ccc3c(c2)CCC3)cc1S(=O)(=O)N1CCOCC1 | nt | -0.6 | 24 | i | 11
CCOC(=O)CSc1nnc(-c2c[nH]c3ccccc23)n1CC | nt | 0.58 | -7 | i | -16
CCOC(=O)c1sc2nc(CSc3ccccc3)nc(N3CCC(C(N)=O)CC3)c2c1C | -35 | -1.1 | 27 | i | 71*
Fc1ccc(CSc2ccc3nnc(-c4ccccn4)n3n2)cc1 | -54 | 0.35 | 96* | i | 7
CCSc1nnc(NC(=O)[C@@H](NC(=O)c2ccc(C(C)(C)C)cc2)C(C)C)s1 | nt | 0.18 | 9 | i | 36
CCOc1ccc2nc(NC(=S)N(C)C)sc2c1 | 34 | 1.1 | 80* | + | 55
Cc1nc2c([N+](=O)[O-])c(C)c(C)cc2[nH]1 | 57 | -0.12 | -2 | i | -9
c1ccc2c(C3=NNC(=NC4CCCCC4)SC3)c[nH]c2c1 | -4 | 0.43 | 93* | i | 23
CCN1CCN(C(=O)c2cc3c(-c4ccc(Cl)cc4)nn(C)c3s2)CC1 | nt | -1.1 | 52* | i | 5
CCN1CCCc2cc(CN(CCN3CCOCC3)C(=S)Nc3cccc(Cl)c3)ccc21 | nt | -0.6 | 16 | i | 35
CC(/C=C/c1ccco1)=N\NC(=O)c1cccc(Cl)c1 | -8 | 0.14 | 7 | i | -1
CCN(CCCNC(=O)CCc1nc(-c2ccc(C)cc2)no1)c1cccc(C)c1 | -42 | -0.56 | -2 | i | 64*
CC(C)Cc1ccc(/C=C/C(=O)NC2CC2)cc1 | -27 | -0.16 | 4 | i | -10
COc1ccc(OCCCC(=O)NCCc2ccc(OC)c(OC)c2)cc1 | -18 | 0.31 | -4 | i | 9
CCCCC(CC(O)COCCC)c1n[nH]c(=S)n1-c1ccccc1 (stereo not drawn) | 22 | nt | 0 | i | 2
SMILES | INS promoter inh | Insulin prom up | Lmaj promast | Autophagy mod | WT yeast gro inh
CCOC(=O)Cn1nnnc1CN(Cc1cccs1)Cc1cc2cc(C)ccc2[nH]c1=O | -35 | -0.72 | 2 | i | 1
Cc1ccc(-c2nc(N)sc2CC(=O)OCC(=O)NCC2CCCO2)cc1 (stereo not drawn) | -32 | 1.5 | 49 | i | 8
Cc1cccc(N2CCN(C(c3ccncc3)c3nnnn3C(C)(C)C)CC2)c1C (stereo not drawn) | nt | -0.6 | 87* | i | 7
CCOC(=O)N1CCN(C(=S)NC(C)(C)C)CC1 | 15 | nt | -4 | i | 6
COC(=O)c1ccc(-c2ccc(C(c3c(C)[nH][nH]c3=O)c3c(C)[nH][nH]c3=O)o2)cc1 | 0 | nt | 97* | i | 16
Cc1ccc(-c2csc3ncnc(N4CCc5ccccc5C4)c23)cc1 | nt | -0.47 | 16 | i | 66*
Brc1ccc(C2=Nn3c(nnc3-c3n[nH]c4c3CCC4)SC2)cc1 | i | -0.53 | 59* | i | -5
CCCOc1c(Br)cc(C2C3=C(CCCC3=O)N(C)C3=C2C(=O)CCC3)cc1OC | 3 | -0.09 | 97* | i | 12
O=C(Cc1cccc2ccccc12)NCCOc1ccccc1F | nt | 0.28 | -1 | i | -4

Screening data: PubChem, several laboratories
